The results in this text go back to PubChem BioAssay (NCATS).

A short description of experiment [1]: Quantitative High-Throughput drug screen in 47 multiple myeloma cell lines against the NCATS MIPE library collection: OCIMY7_PLB cell viability assay (AID 1918987). Further: nearly all actives have a fitted effect of over 65% in size. The settings on record: OCI-MY7 myeloma viability, CellTiter-Glo ATP, 48 h; viability (% of DMSO): at 45.8 µM (top of the series). A digest of the protocol: (§1)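 MIPE 4.0 approved/investigational drugs; 500 cells/well; 48 h 37 °C humidified 5% CO2; CTG luminescence readout; DMSO = 100%, media = 0% viability.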
For orientation: In ATP-based viability assays light output follows the ATP content of the culture.

Experiment [2] in a line: Quantitative High-Throughput drug screen in 47 multiple myeloma cell lines against the NCATS MIPE library collection: OPM1_PLB cell viability assay (AID 1918989). Further: nearly all actives have a fitted effect of over 40% in size. A digest of the protocol: as §1
Experiment [3] can be described thus: Quantitative High-Throughput drug screen in 47 multiple myeloma cell lines against the NCATS MIPE library collection: MM1R_ATCC cell viability assay (AID 1918981). Further: nearly all actives have a fitted effect of over 35% in size. A digest of the protocol:
as §1

Experiment [4] can be described thus: Quantitative High-Throughput drug screen in 47 multiple myeloma cell lines against the NCATS MIPE library collection: KMS28PE_JCRB cell viability assay (AID 1918983). Further: nearly all actives have a fitted effect of over 35% in size. A digest of the protocol:
as §1

The nature of experiment [5]: Quantitative High-Throughput drug screen in 47 multiple myeloma cell lines against the NCATS MIPE library collection: OCIMY5_PLB cell viability assay (AID 1918988). Further: nearly all actives have a fitted effect of over 65% in size. A digest of the protocol: as §1
A short description of experiment [6]: Quantitative High-Throughput drug screen in 47 multiple myeloma cell lines against the NCATS MIPE library collection: KMS34_JCRB cell viability assay (AID 1918985). Further: nearly all actives have a fitted effect of over 40% in size. A digest of the protocol:
as §1

The nature of experiment [7]: Quantitative High-Throughput drug screen in 47 multiple myeloma cell lines against the NCATS MIPE library collection: L363_DSMZ cell viability assay (AID 1918984). Further: nearly all actives have a fitted effect of over 40% in size. A digest of the protocol: as §1

Each structure is given as a SMILES string. Records with an inconclusive call do not appear. The source made the active and inactive calls. The call rests on the fitted dose curve; in most records, active means well fitted cell-killing curve with a large enough effect; inconclusive means small, poorly fitted or top-dose-only effect, or effect the other way; inactive means no such curve, though single readings can be large or run the other way.
Potency means the concentration at half of the fitted maximal effect.

Regarding `COc1ccc2c(Oc3ccc(NC(=O)c4c(C)n(CC(C)(C)O)n(-c5ccccc5)c4=O)cc3F)ccnc2c1`, the Potency in experiment [1] is 16.6 µM (active); in experiment [2], 18.7 µM (active).

Turning to `c1ccc2c(Cc3c[nH]c4ccccc34)c[nH]c2c1`, the Potency was 2.35 µM (active) in experiment [3]; 26.4 µM (active) in experiment [4]; 1.05 µM (active) in experiment [1]; 0.743 µM (active) in experiment [5]; 7.43 µM (active) in experiment [2].

Take `CN(C)CCC=C1c2ccccc2COc2ccc(CC(=O)O)cc21`: the Potency entry in experiment [3], in experiment [4], in experiment [6] and in experiment [2] was “inactive” each time.

As for `COc1ncc(-c2ccc3nccc(-c4ccnnc4)c3c2)cc1NS(=O)(=O)c1ccc(F)cc1F`, the Potency was 0.166 µM (active) in experiment [1] and 1.48 µM (active) in experiment [5].

As for `CC[C@H]1OC(=O)[C@H](C)C(=O)[C@H](C)[C@@H](O[C@H]2O[C@H](C)C[C@H](N(C)C)[C@@H]2O)[C@](C)(OC)C[C@@H](C)C(=O)[C@H](C)[C@H]2N(CCCCn3cnc(-c4cccnc4)c3)C(=O)O[C@]12C`, the Potency in experiment [3] is 16.6 µM (active); in experiment [1], 14.8 µM (active); in experiment [5], 26.4 µM (active). The Potency entry in experiment [2] is “inactive”.

On to `CC(C)(C)c1cc(C(=O)O)c(NC(=O)Nc2ccc3[nH]ncc3c2)s1`, for which the Potency entry in experiment [3] and in experiment [6] was “inactive” throughout.

Turning to `NC(=O)c1ccc2nc(-c3ccc(Oc4ccc(Cl)cc4)cc3)[nH]c2c1`, the Potency entry in experiment [4] was “inactive”. The Potency in experiment [2] is 6.62 µM (active).

For `CC(=O)Oc1cc2c(s1)CCN(C(C(=O)C1CC1)c1ccccc1F)C2` (centres undefined), the Potency in experiment [4] was 2.64 µM (active); in experiment [7], 0.935 µM (active); in experiment [1], 0.935 µM (active); in experiment [5] it was 0.833 µM (active).

In the case of `CC(C)C(=O)Nc1ncc(-c2cc(C(F)F)nn2-c2c(Cl)cccc2Cl)s1`, the Potency in experiment [4] was 20.9 µM (active); in experiment [7] it was 8.33 µM (active); in experiment [1], 16.6 µM (active); in experiment [5], 18.7 µM (active); in experiment [2] it was 20.9 µM (active).

Turning to `CC(C)[C@H](CO)Nc1nc(Nc2ccc(C(=O)O)c(Cl)c2)c2ncn(C(C)C)c2n1`, the Potency is 37.2 µM (active) in experiment [4], 16.6 µM (active) in experiment [1] and 10.5 µM (active) in experiment [2].

With `CN[C@@H](C)C(=O)N[C@H]1CN(C(=O)CC(C)C)CC[C@H]2CC[C@@H](C(=O)NC(c3ccccc3)c3ccccc3)N2C1=O`, the Potency in experiment [3] was 14.8 µM (active); in experiment [1] it was 10.5 µM (active); in experiment [5] it was 20.9 µM (active); in experiment [2], 14.8 µM (active).

As for `C=C1C(=O)OC2C=C(C)CCC=C(C)CCC12` (centres undefined), the Potency is 23.5 µM (active) in experiment [3]; 23.5 µM (active) in experiment [4]; 29.6 µM (active) in experiment [7]; 14.8 µM (active) in experiment [6]; 4.69 µM (active) in experiment [1]; 18.7 µM (active) in experiment [2].

For the molecule `Oc1ccc(C2CCN(c3ccnc4ccccc34)CC2)cc1O`, the Potency in experiment [4] was 16.6 µM (active); in experiment [7], 18.7 µM (active); in experiment [6] it was 16.6 µM (active); in experiment [5], 14.8 µM (active); in experiment [2], 16.6 µM (active).

Regarding `CCOc1ccc(Nc2nc(-c3c(C)nc4ccccn34)cs2)cc1`, the Potency is 0.0059 µM (active) in experiment [3], 0.0059 µM (active) in experiment [4], 0.0033 µM (active) in experiment [6] and 0.0066 µM (active) in experiment [2].

As to `Clc1cc(Cl)cc(CNc2ncncc2-c2ccc3c(c2)OCO3)c1`, the values for the Potency in experiment [1], in experiment [5] and in experiment [2] were 4.69 µM (active), 20.9 µM (active) and 20.9 µM (active), respectively.

Take `O=C1NC(=O)C(=Cc2ccc(-c3ccc(F)cc3)o2)S1`: the Potency was 2.09 µM (active) in experiment [3], 3.72 µM (active) in experiment [7] and 20.9 µM (active) in experiment [1].

Regarding `N[C@H](CSC(c1ccccc1)(c1ccccc1)c1ccccc1)C(=O)O`, the Potency in experiment [6] was 9.35 µM (active); in experiment [1], 7.43 µM (active); in experiment [5] it was 9.35 µM (active); in experiment [2], 5.9 µM (active).

As for `Cc1cccc(Nc2nc(-c3ccncc3)cs2)c1`, the results for the Potency in experiment [7] and in experiment [2] were 18.7 µM (active) and 14.8 µM (active), respectively.
